Laboratory results as given in PubChem BioAssay AID2391 (Southern Research Specialized Biocontainment Screening …, 2010).
About 410 (0.13%) of roughly 310,000 compounds were called active. Not shown: some 2% with an inconclusive outcome. The rule behind the calls is not given here. The list is a sample of the results. Results with a measured potency or affinity are listed apart.

test: RSV antiviral activity via CPE protection, HEp-2 cells, primary 10 µM value included (AID 2391); settings: RSV-induced CPE inhibition, at 10 µM, hits give high values

CPE inhibition, inactive:
CCC(CC)c1nnc(NC(=O)c2c(C)nn(Cc3ccccc3Cl)c2C)s1 10.8%
CC(=O)Nc1ccc(NC(=O)c2c(C)nn(Cc3ccccc3Cl)c2C)cc1 1.12%
COc1ccc(-c2nc(N=Nc3ccc(O)cc3)n[nH]2)cc1 9.37%
CN(C)S(=O)(=O)c1cc(NC(=O)CN2CCN(c3ccc(O)cc3)CC2)ccc1Cl 0.75%
OC1CCN(c2cc(-c3ccccc3)nc3cc(-c4ccc(F)cc4)nn23)CC1 5.15%
COc1cccc(-c2cc3nc(-c4ccccc4)cc(N4CCCC(O)C4)n3n2)c1 (stereo unspecified) 14.1%
C=CCOC(=O)C(C#N)c1nc2ccccc2nc1N1CCN(c2ccccc2OC)CC1 (stereo unspecified) 0.49%
C/C(=N\O)c1ccc2[nH]ccc2c1 5.17%
CC(=O)Nc1ccc2[nH]ccc2c1 -0.73%
COc1ccc(OC)c(NC(=O)c2cccc(S(=O)(=O)N(Cc3ccccc3)c3ccccc3OC)c2)c1 2.42%
Cc1nc2ccc(N=NC3=C(O)CC(C)(C)CC3=O)cc2s1 2.75%
COc1ccccc1OCCn1cc(C=O)c2ccccc21 -0.05%
O=C(NC(Cc1c[nH]c2ccccc12)C(=O)N/N=C/c1cccc2ccccc12)c1cccs1 (stereo unspecified) 18.5%
O=C(NC(Cc1c[nH]c2ccccc12)C(=O)N1CCOCC1)c1cccs1 (stereo unspecified) -0.02%
O=C(NC(Cc1c[nH]c2ccccc12)C(=O)O)c1cccs1 (stereo unspecified) -1.85%
O=C(Nc1ccc(F)c([N+](=O)[O-])c1)c1cccs1 4.17%
COC(=O)C(Cc1c[nH]c2ccccc12)NC(=O)c1cccs1 (stereo unspecified) 1.21%
O=C(NC(Cc1c[nH]c2ccccc12)C(=O)N/N=C/c1ccc(Br)cc1)c1cccs1 (stereo unspecified) -2.58%
CC1(C)CC(=O)c2cc(C(=O)NC3CCSC3=O)c(=O)n(-c3ccc(Cl)cc3)c2C1 (stereo unspecified) 0.72%
O=S(=O)(Nc1ccccc1)c1cccc2nsnc12 1.2%
CCc1ccc(N2CC(C(=O)OCC(=O)NNC(=O)c3ccccc3)CC2=O)cc1 (stereo unspecified) 1.46%
COc1cccc(NC(=O)C(NCC(C)(C)CN(C)C)c2ccccc2)c1 (stereo unspecified) 1.08%
CC1(C)Cc2cccc(C(=O)Nc3ccc(Cl)cc3)c2O1 13.1%
CC1CCN(C(=O)COC(=O)Cc2c[nH]c3ccccc23)CC1 -0.07%
CCOC(=O)N1CCc2c(sc3c2c(=O)n(-c2ccc(CC)cc2)c(=O)n3CC(=O)NCC2CCCO2)C1 (stereo unspecified) -1.83%
O=C(CNc1cccc2ccccc12)N/N=C/c1ccc([N+](=O)[O-])cc1 0.72%
COc1cc([N+](=O)[O-])cc(/C=N/NC(=O)C(C)Nc2cccc3ccccc23)c1O (stereo unspecified) 7.79%
Cc1cccnc1NC(=S)Nc1ccc(F)cc1F 1.49%
COC(=O)[C@@H]1[C@@H](C)N(Cc2ccccc2)C(=O)N[C@H]1c1cccc(C(F)(F)F)c1 3.75%
Cc1cc2nc3n(c2cc1C)CCCN3 5.29%
O=C(Nc1sc(-c2ccccc2)cc1C(=O)O)c1ccccc1 7.6%
CCOC(=O)c1cc(-c2ccccc2)sc1NC(=O)C(C)(C)C 0.09%
COc1ccc(-c2cc(-c3ccc(C)cc3)nc(SCc3nnc(-c4ccccc4)o3)c2C#N)cc1OC 2.51%
Cc1ccc(OCCOC(=O)c2cccc(S(=O)(=O)N3CC(C)OC(C)C3)c2)cc1 (stereo unspecified) 3.28%
COc1ccc(OC)c(-n2c(C)cc(/C=C3\C(=N)N4N=C(CC(=O)N5CCOCC5)SC4=NC3=O)c2C)c1 17%
COc1ccc(/C=C2\C(=N)N3N=C(CC(=O)N4CCOCC4)SC3=NC2=O)cc1 -0.02%
COc1cccc(-n2c(C)cc(/C=C3/C(=N)N4C(=NC3=O)SN=C4S(C)(=O)=O)c2C)c1 16.5%
COc1ccc(-n2c(C)cc(/C=C3\C(=N)N4N=C(CC(=O)N5CCOCC5)SC4=NC3=O)c2C)cc1 3.44%
Cc1cc(/C=C2/C(=N)N3C(=NC2=O)SN=C3S(C)(=O)=O)c(C)n1-c1ccc(F)cc1 7.04%
Cc1cc(/C=C2\C(=N)N3N=C(CC(=O)N4CCOCC4)SC3=NC2=O)c(C)n1-c1ccccc1 7.24%
CCC1=NN2C(=N)/C(=C\c3cccn3-c3ccc(OC)cc3)C(=O)N=C2S1 5.71%
O=C(N/N=C/c1ccc(Cl)cc1)C(=O)N1CCCCCC1 -0.12%
O=C(NCc1ccco1)/C(=C\c1cccs1)NC(=O)c1ccco1 -0.55%
Nc1nc(N2CCCCC2)nc(N2CCCCC2)n1 0.85%
NS(=O)(=O)c1ccc(CNS(=O)(=O)c2ccc3c(c2)OCCO3)cc1 2.01%
Cc1cc(=O)oc2cc(NC(=O)c3cccc(F)c3)ccc12 4.53%
Clc1ccc(-n2c(SCc3nc4ccccc4[nH]3)nnc2-c2ccncc2)cc1 0.34%
CC(=O)NC(c1ccc(F)cc1)c1cccnc1 (stereo unspecified) 1.45%
CCc1nc(SCC(=O)c2cccc([N+](=O)[O-])c2)n[nH]1 1.44%
CCN1C(=O)N[C@@H](c2ccc(Br)cc2)C(C(=O)OC)=C1C 5.67%
CCN1C(=O)N[C@H](c2ccc(Br)cc2)C(C(=O)OC)=C1C 0.05%
COC(=O)C1=C(C)N(Cc2ccccc2)C(=S)N[C@H]1c1ccccc1 14.1%
CC(=O)C1=C(C)N(Cc2ccccc2)C(=O)N[C@@H]1c1cccc(C(F)(F)F)c1 0.41%
CC(=O)C1=C(C)N(Cc2ccccc2)C(=O)N[C@H]1c1cccc(C(F)(F)F)c1 4.45%
COC(=O)C1=C(C)N(Cc2ccccc2)C(=O)N[C@H]1c1cccc(F)c1 3.4%
O=C(CSc1nccc(=O)[nH]1)c1ccccc1Br 2.89%
